Outcome and AC50 data for five compounds are collected here from PubChem BioAssay (EPA / NIEHS).

“And” between values parts separate entries of the source, which are not always exact repeats. Identical values can stand only once. Inconclusive results are not listed. The source made the active and inactive calls. How the source made its calls, unless noted: active means hit-call score of the fitted dose curve at least 0.9, where 1 is the maximum; inactive means score below 0.9.

A short description of test [1]: BSK_LPS_SRB: Viability Assessment in the BioMAP Diversity Plus: LPS Assay (AID 2283079).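 Further: total protein by sulforhodamine B absorbance as a cytotoxicity measure; measured one day after compound addition; fitted in both directions against DMSO so loss or gain of signal counts.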 The following applies: primary human HUVEC with PBMC. A digest of the protocol: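 Cytotoxicity endpoint in human endothelial–PBMC co-culture: 24 h exposure, then SRB (0.1%) staining, 560 nm read.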
Read-out in test [2]: Interleukin-1 alpha (IL1a), IL1A (gene 3552)
In words: BSK_LPS_IL1a: BioMAP Diversity Plus: LPS Assay for Interleukin-1 alpha (IL1a) Biomarker Activity (AID 2283080). The following applies: primary human HUVEC with PBMC; actives raise or lower the signal. A digest of the protocol:
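Primary human HUVEC and PBMC co-culture stimulated with LPS is dosed and harvested at 24 h. Both increases and decreases in ELISA-measured IL-1a are scored relative to DMSO.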

Read-out in test [3]: Monocyte Chemoattractant Protein-1 (MCP1), CCL2 (gene 6347)
In words: BSK_LPS_MCP1: BioMAP Diversity Plus: LPS Assay for Monocyte Chemoattractant Protein-1 (MCP1) Biomarker Activity (AID 2283081).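 On AC50: secreted MCP-1 protein quantified by ELISA in culture supernatant.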 As to conditions: primary human HUVEC with PBMC; actives raise or lower the signal. A digest of the protocol:
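Values derive from bidirectional fitting against DMSO of ELISA-measured MCP-1 in a human primary endothelial and mononuclear cell co-culture, 24 h after chemical addition under LPS activation.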

Test [4] in a line: BSK_LPS_PGE2: BioMAP Diversity Plus: LPS Assay for Prostaglandin E2 (PGE2) Biomarker Activity (AID 2283082). The following applies: primary human HUVEC with PBMC; actives raise or lower the signal. A digest of the protocol: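 HUVEC plus PBMC co-culture stimulated with LPS; secreted PGE2 quantified by ELISA 24 h after chemical dosing. Activity fitted bidirectionally against DMSO as negative control and baseline; parallel SRB total-protein staining served as cytotoxicity check.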

Read-out in test [5]: Macrophage colony-stimulating factor (MCSF), CSF1 (gene 1435)
In words: BSK_LPS_MCSF: BioMAP Diversity Plus: LPS Assay for Macrophage colony-stimulating factor (MCSF) Biomarker Activity (AID 2283083). The following applies: primary human HUVEC with PBMC; actives raise or lower the signal. A digest of the protocol: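 Bidirectional fit versus DMSO of ELISA-measured M-CSF in co-cultured human umbilical vein endothelial cells and PBMC, sampled 24 h after dosing.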

Read-out in test [6]: Tissue Factor, F3 (gene 2152)
The experiment in a line: BSK_LPS_TissueFactor: BioMAP Diversity Plus: LPS Assay for Tissue Factor Biomarker Activity (AID 2283084). The following applies: primary human HUVEC with PBMC; actives raise or lower the signal. A digest of the protocol: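 Read-out: CD142 ELISA, 24 h. System: LPS-driven human endothelial/PBMC co-culture. Analysis: up- or down-signal fitted against DMSO.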

Read-out in test [7]: Tumor necrosis factor (Homo sapiens) (UniProt P01375)
In words: BSK_LPS_TNFa: BioMAP Diversity Plus: LPS Assay for Tumour Necrosis Factor alpha (TNFa) Biomarker Activity (AID 2283085). As to conditions: primary human HUVEC with PBMC; actives raise or lower the signal. A digest of the protocol: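 Human umbilical vein endothelial cells co-cultured with PBMC were exposed to test chemical and TNFa measured by ELISA 24 h after dosing. Bidirectional curve fitting was done relative to DMSO as negative control and baseline.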

Read-out in test [8]: Vascular cell adhesion molecule 1 (VCAM1), VCAM1 (gene 7412)
In words: BSK_LPS_VCAM1: BioMAP Diversity Plus: LPS Assay for Vascular cell adhesion molecule 1 (VCAM1) Biomarker Activity (AID 2283086). As to conditions: primary human HUVEC with PBMC; actives raise or lower the signal. A digest of the protocol:
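Human umbilical vein endothelial cells co-cultured with peripheral blood mononuclear cells under LPS stimulation were exposed to test chemical for 24 h. VCAM-1 levels were then measured by ELISA, with bidirectional curve fitting relative to DMSO as negative control and baseline.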

Read-out in a further test: CD38, CD38 (gene 952)
In words: BSK_SAg_CD38: BioMAP Diversity Plus: SAg Assay for CD38 Biomarker Activity (AID 2283087). The following applies: primary human HUVEC with PBMC; actives raise or lower the signal. A digest of the protocol:
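Fluorescence ELISA of cell-surface CD38 served as the read-out, with either increase or decrease fitted against DMSO controls. Cells were a human umbilical vein endothelium plus PBMC co-culture under SEB/TSST-1 stimulation, measured 24 h after dosing.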

Read-out in the next test: CD40, CD40 (gene 958)
In words: BSK_SAg_CD40: BioMAP Diversity Plus: SAg Assay for CD40 Biomarker Activity (AID 2283088). As to conditions: primary human HUVEC with PBMC; actives raise or lower the signal. A digest of the protocol:
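Endpoint derived by fitting increases or decreases versus DMSO controls. CD40 is detected by fluorescence ELISA in a human vascular co-culture of endothelium and PBMC at 24 h.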

Read-out in a further test: CD69, CD69 (gene 969)
In words: BSK_SAg_CD69: BioMAP Diversity Plus: SAg Assay for CD69 Biomarker Activity (AID 2283089).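 On AC50: cell surface CD69 protein quantified by ELISA with fluorescence detection.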 As to conditions: primary human HUVEC with PBMC; actives raise or lower the signal. A digest of the protocol: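 Values derive from bidirectional fitting relative to DMSO vehicle. Cells: umbilical vein endothelium plus peripheral blood mononuclear cells, treated 24 h before fluorescent ELISA for CD69.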

Read-out in test [9]: Monocyte Chemoattractant Protein-1 (MCP1), CCL2 (gene 6347)
The experiment in a line: BSK_SAg_MCP1: BioMAP Diversity Plus: SAg Assay for Monocyte Chemoattractant Protein-1 (MCP1) Biomarker Activity (AID 2283090). The following applies: primary human HUVEC with PBMC; actives raise or lower the signal. A digest of the protocol: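 MCP-1 levels in the endothelial–PBMC SAg co-culture were quantified by ELISA at 24 h post-dosing; both increases and decreases versus DMSO scored. Cytotoxicity monitored by SRB total protein in parallel cultures.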

Read-out in test [10]: E-selectin (Homo sapiens) (UniProt P16581)
In words: BSK_SAg_Eselectin: BioMAP Diversity Plus: SAg Assay for Eselectin Biomarker Activity (AID 2283091). The following applies: primary human HUVEC with PBMC; actives raise or lower the signal. A digest of the protocol: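 Endpoint values derive from bidirectional fitting relative to DMSO, using ELISA-measured E-selectin in a human vascular co-culture (umbilical vein endothelium plus PBMC) sampled 24 h after dosing.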

Read-out in test [11]: Monokine induced gamma interferon (MIG), CXCL9 (gene 4283)
In words: BSK_SAg_MIG: BioMAP Diversity Plus: SAg Assay for Monokine induced gamma interferon (MIG) Biomarker Activity (AID 2283092). As to conditions: primary human HUVEC with PBMC; actives raise or lower the signal. A digest of the protocol:
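Values reflect bidirectional fitting of ELISA-measured MIG against DMSO vehicle, taken 24 h after dosing of a co-culture of human umbilical vein endothelial cells and peripheral blood mononuclear cells.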

Test [12] can be described thus: BSK_SAg_PBMCCytotoxicity: PBMC Cytotoxicity Assessment in the BioMAP Diversity Plus: SAg Assay (AID 2283093).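 Further: PBMC viability measured as Alamar Blue reduction fluorescence at 546/580 nm; fitted both ways against DMSO so a hit may be loss or gain of signal.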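 On AC50: PBMC superantigen activated with SEB plus TSST-1 one hour after compound addition.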 As to conditions: primary human HUVEC with PBMC. A digest of the protocol: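 Human umbilical vein endothelial cells co-cultured with PBMC; PBMC (75,000/well) pre-treated with compound 1 h, then activated with SEB and TSST-1 (20 ng/mL final each) for 90 h. Alamar Blue added 6 h, fluorescence 546/580 nm; bidirectional fit versus DMSO.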

Read-out in test [13]: Interleukin-8 (IL8), CXCL8 (gene 3576)
In words: BSK_SAg_IL8: BioMAP Diversity Plus: SAg Assay for Interleukin-8 (IL8) Biomarker Activity (AID 2283094). As to conditions: primary human HUVEC with PBMC; actives raise or lower the signal. A digest of the protocol: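 Human umbilical vein endothelial cells co-cultured with peripheral blood mononuclear cells; IL-8 measured by ELISA 24 h after chemical dosing. Bidirectional concentration-response fitting used DMSO as negative control and activity baseline.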

Test [14] can be described thus: BSK_SAg_Proliferation: Cell Proliferation Assessment in the BioMAP Diversity Plus: SAg Assay (AID 2283095).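 Further: relative cell number as total protein by SRB absorbance in sub-confluent culture.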 The following applies: primary human HUVEC with PBMC. A digest of the protocol: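 Human umbilical vein endothelial cells co-cultured with peripheral blood mononuclear cells; total protein measured by sulforhodamine B staining (0.1% SRB after 10% TCA fixation), absorbance at 560 nm, at 96 h. Bidirectional fit against DMSO baseline.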

Test [15] can be described thus: BSK_SAg_SRB: Viability Assessment in the BioMAP Diversity Plus: SAg Assay (AID 2283096).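 Further: cells read one day after compound addition; hits may be either gain or loss of signal compared with DMSO.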 As to conditions: primary human HUVEC with PBMC. A digest of the protocol: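 Endothelial/PBMC primary human co-culture; compound 24 h; fix 10% TCA, stain 0.1% SRB, A560; protein content as cytotoxicity proxy; bidirectional curve fit, DMSO = baseline.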
Test [16] concerns the target human CYP2A6, CYP2A6 (gene 1548) (UniProt P11509). In words: NVS_ADME_hCYP2A6: NovaScreen (NVS) CYP450-related Enzyme Activity (ADME) Assay for human CYP2A6 (AID 2283099; active means hit-call score of the fitted dose curve at least 0.9, where 1 is the maximum). A digest of the protocol:
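Loss of fluorescence signal relative to acetonitrile vehicle reported CYP2A6 inhibition in a cell-free system using insect-cell-derived enzyme. Readings were taken at 0.5 h; top concentration in follow-up dose series was 20 uM.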

E-selectin (Homo sapiens), sequence (P16581 whole entry, looked up): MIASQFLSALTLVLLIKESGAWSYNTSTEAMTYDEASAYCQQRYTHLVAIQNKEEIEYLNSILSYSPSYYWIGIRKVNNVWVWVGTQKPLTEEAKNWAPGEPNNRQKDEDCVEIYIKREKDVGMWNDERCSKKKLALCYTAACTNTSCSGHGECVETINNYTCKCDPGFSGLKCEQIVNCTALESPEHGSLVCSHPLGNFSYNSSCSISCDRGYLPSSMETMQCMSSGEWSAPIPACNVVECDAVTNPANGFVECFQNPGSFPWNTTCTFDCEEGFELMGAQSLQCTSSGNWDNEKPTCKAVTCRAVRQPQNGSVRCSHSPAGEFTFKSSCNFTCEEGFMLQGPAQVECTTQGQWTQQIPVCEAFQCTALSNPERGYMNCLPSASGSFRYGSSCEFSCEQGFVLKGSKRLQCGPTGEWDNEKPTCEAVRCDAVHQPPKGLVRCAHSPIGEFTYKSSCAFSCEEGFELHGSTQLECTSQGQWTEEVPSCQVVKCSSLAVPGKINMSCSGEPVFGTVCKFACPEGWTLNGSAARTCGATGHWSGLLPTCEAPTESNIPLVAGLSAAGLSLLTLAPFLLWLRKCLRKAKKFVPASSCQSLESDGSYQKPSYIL
Tumor necrosis factor (Homo sapiens), sequence (P01375 whole entry, looked up): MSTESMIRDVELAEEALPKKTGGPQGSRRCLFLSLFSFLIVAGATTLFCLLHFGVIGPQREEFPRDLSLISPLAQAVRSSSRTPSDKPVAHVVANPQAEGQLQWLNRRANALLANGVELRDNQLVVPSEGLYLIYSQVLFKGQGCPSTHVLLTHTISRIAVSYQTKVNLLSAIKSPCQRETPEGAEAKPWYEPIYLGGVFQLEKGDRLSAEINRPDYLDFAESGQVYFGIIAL
human CYP2A6, CYP2A6 (gene 1548), sequence (P11509 whole entry, looked up): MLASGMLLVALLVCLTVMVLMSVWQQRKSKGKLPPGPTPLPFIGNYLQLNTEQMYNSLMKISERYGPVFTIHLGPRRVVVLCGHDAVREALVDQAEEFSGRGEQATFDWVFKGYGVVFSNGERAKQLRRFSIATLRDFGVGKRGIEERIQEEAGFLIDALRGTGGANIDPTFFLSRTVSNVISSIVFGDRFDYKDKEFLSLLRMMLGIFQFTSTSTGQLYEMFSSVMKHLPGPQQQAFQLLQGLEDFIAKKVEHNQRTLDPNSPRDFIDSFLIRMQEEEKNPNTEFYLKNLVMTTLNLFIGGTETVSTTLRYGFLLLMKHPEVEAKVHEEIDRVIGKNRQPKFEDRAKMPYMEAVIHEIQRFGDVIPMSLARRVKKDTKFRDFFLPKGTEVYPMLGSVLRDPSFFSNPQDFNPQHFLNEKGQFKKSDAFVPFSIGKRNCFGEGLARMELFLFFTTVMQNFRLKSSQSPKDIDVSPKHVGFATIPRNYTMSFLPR

Take `COc1c(Cl)ccc(Cl)c1C(=O)O`: the result in [1], in test [2], in [3], in test [4], in [5] and in test [6] was inactive. The outcome is “inactive” in test [7]; “inactive” in test [8]; “inactive” in the test with CD38, CD38 (gene 952); “inactive” with CD40, CD40 (gene 958); “inactive” in the test with CD69, CD69 (gene 969); “inactive” in [10]. The result in [11], in test [12], in [13], in [14] and in test [15] was inactive. Besides, in test [9], the AC50 (as a rule, the concentration at which the activity in the assay is half-maximal) was 11.8 µM (active).

In the case of `CSC(=O)c1cccc2nnsc12`, the result in [1], in [2], in test [3], in test [4], in [5] and in test [6] was inactive. Further, the outcome was “inactive” in [8]; “inactive” in the test with CD38, CD38 (gene 952); “inactive” in the test with CD40, CD40 (gene 958); “inactive” with CD69, CD69 (gene 969); “inactive” in test [9]; “inactive” in test [10]. The result in test [11], in test [12], in [13], in test [14] and in test [15] was inactive. Also, the figures for the concentration at half-maximal activity (AC50) in test [7] and in [16] were 4.96 µM (active) and 1.22 µM (active), respectively.

In the case of `CCCCOC(=O)C(C)Oc1ccc(Oc2ccc(C(F)(F)F)cn2)cc1` (stereo not given), the outcome in [1], in [2], in [3], in test [4], in test [5] and in test [6] was inactive. Also, the outcome is “inactive” in test [7]; “inactive” in test [8]; “inactive” with CD38, CD38 (gene 952); “inactive” with CD40, CD40 (gene 958); “inactive” in test [9]; “inactive” in test [10]. Further, the outcome in test [11], in test [12], in test [13], in [14] and in test [15] was inactive.

Regarding `COC(=O)c1ccccc1S(=O)(=O)NC(=O)Nc1nc(OC(F)F)cc(OC(F)F)n1`, the result in test [1], in test [2], in test [3], in [4], in test [5] and in test [6] was inactive. Also, the outcome in test [8] is “inactive”; with CD38, CD38 (gene 952), “inactive”; in the test with CD40, CD40 (gene 958), “inactive”; in test [9] it was “inactive”; in test [10], “inactive”; in test [11], “inactive”. The result in test [12], in test [13], in test [14] and in [15] was inactive. The AC50 in test [7] was 12 µM (active).

Regarding `N#CSCSc1nc2ccccc2s1`, the concentration at half-maximal activity (AC50) in test [1] is 8.07 µM (active) and 9.64 µM (active); in test [2], 1.51 µM (active) and 4.83 µM (active); in [3] it was 6.17 µM (active) and 6.23 µM (active); in [4], 1.9 µM (active) and 2.28 µM (active); in [5], 2.25 µM (active) and 6.78 µM (active); in test [6] it was 2.42 µM (active) and 5.42 µM (active). The AC50 is 992 nM (active) and 2.17 µM (active) in [7]; 4.53 µM (active) and 9.69 µM (active) in test [8]; 5.37 µM (active) and 5.56 µM (active) in the test with CD38, CD38 (gene 952); 5.42 µM (active) and 6.26 µM (active) in the test with CD40, CD40 (gene 958); 3.12 µM (active) and 6.36 µM (active) with CD69, CD69 (gene 969); 7.7 µM (active) and 10.5 µM (active) in [9]. The AC50 is 5.69 µM (active) and 8.52 µM (active) in [10]; 11.6 µM (active) and 9.68 µM (active) in [11]; 909 nM (active) and 2.23 µM (active) in [12]; 5.44 µM (active) and 10.9 µM (active) in [13]; 783 nM (active) and 1.76 µM (active) in test [14]; 18.2 µM (active) and 10.5 µM (active) in test [15]. Moreover, the half-maximal activity concentration (AC50) in [16] was 3.06 µM (active).
